The record followed here is the supplement of paper PMC11172423.

Values without a mark were called inactive.

The subject of the test is Falciformispora senegalensis CBS197.79. The experiment in a line: growth relative to untreated control; higher = less inhibition, active = 20 or less. In outline: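 Hyphal fragments of M. mycetomatis MM55 or F. senegalensis CBS197.79 were suspended in colourless RPMI 1640 with L-glutamine and MOPS at 68–72% transmission at 660 nm. They were exposed in 96-well plates to compound at 100 or 25 µM for 7 days at 37 °C. Viability was read with MTS (2 h, 490 nm) or resazurin (600 nm). Growth is metabolic activity relative to the untreated growth control, both corrected with a medium-plus-dye blank.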

Regarding `COc1ccc(CCN(Cc2cccs2)C(=O)c2cc3sccc3n2C)cc1OC`, the growth was 97.9% (25 µM) and 113% (100 µM).
With `Cn1ccnc1SCC(=O)Nc1ccc(C(=O)Nc2ncccc2O)cc1`, the growth is, setting by setting: (25 µM) 87.2%; (100 µM) 79.4%.
On to `CCCC(CCC)C(=O)O`, for which the growth was 112% (25 µM) and 106% (100 µM).
Taken in the same sequence, the figures for `COc1cc(OC)c2c(O)nc(-c3cc(C)c(OCCO)c(C)c3)nc2c1` were 103% and 97.6%.
In the case of `C[C@@H]1[C@@H](NC(=O)c2cn3cc(Cl)ccc3n2)C[C@H]2C[C@@H]1C2(C)C`, the growth was 95.5% (25 µM) and 102% (100 µM).
As to `CNc1ccc2cc(NC(=O)c3ccc(C(F)(F)F)c(Cl)c3)ccc2n1`, the growth reads like this: (25 µM) 69.4%; (100 µM) 104%.
Regarding `CC[C@H](C)[C@H]1O[C@]2(C=C[C@@H]1C)C[C@@H]1C[C@@H](C/C=C(\C)[C@@H](O[C@H]3C[C@H](OC)[C@@H](O[C@H]4C[C@H](OC)[C@H](NC(C)=O)[C@H](C)O4)[C@H](C)O3)[C@@H](C)/C=C/C=C3\CO[C@@H]4[C@H](O)C(C)=C[C@@H](C(=O)O1)[C@]34O)O2`, the growth is, setting by setting: (25 µM) 101%; (100 µM) 91.4%.
In the case of `C[C@H](NC(=O)c1cc2cccc(F)c2[nH]1)c1ccccc1`, the growth was 100% (25 µM) and 90.3% (100 µM).
`CCN(CCO)CCCC(C)Nc1ccnc2cc(Cl)ccc12` (stereo not drawn): the growth is 109% (25 µM) and 105% (100 µM).
With `CC(=O)[C@@]1(O)CC[C@H]2[C@H]3CCC4=CC(=O)CC[C@@]4(C)[C@H]3CC[C@@]21C`, the growth was 92.2% (25 µM) and 106% (100 µM).
For the compound `Cc1noc(C2CN(C(=O)c3ccc(Nc4nccc(-c5ccc(Cl)cc5)n4)cc3)C2)n1`, the growth by setting is: (25 µM) 73.8%; (100 µM) 99.2%.
Taken in the same sequence, the figures for `CN1CCC(Oc2nc(Nc3ccccc3)nc3[nH]cc(-c4cnn(C)c4)c23)CC1` were 89% and 79%.
As to `CNCc1[cH-]ccc1CNc1ccnc2cc(Cl)ccc12.[Fe+2].c1cc[cH-]c1`, the growth reads like this: (25 µM) 10.2% (active); (100 µM) 14.6% (active).
Taken in the same sequence, the figures for `FC(F)(F)c1cc(Nc2nc3cnc(NCC4CC4)nc3n2C2CCNCC2)cc(C(F)(F)F)c1` were 81.9% and 20.9%.
With `N#Cc1ccc(-c2n[nH]c3ccc(-c4n[nH]c(CC(F)(F)F)n4)cc23)cc1`, the growth is 94% (25 µM) and 98.3% (100 µM).
Take `C/C=C/C[C@@H](C)[C@@H](O)[C@H]1C(=O)N[C@@H](CC)C(=O)N(C)CC(=O)N(C)[C@@H](CC(C)C)C(=O)N[C@@H](C(C)C)C(=O)N(C)[C@@H](CC(C)C)C(=O)N[C@@H](C)C(=O)N[C@H](C)C(=O)N(C)[C@H](CC(C)C)C(=O)N(C)[C@@H](CC(C)C)C(=O)N(C)[C@@H](C(C)C)C(=O)N1C`: the growth by setting is: (25 µM) 113%; (100 µM) 94.5%.
As for `CC(C)(C)NC(=O)[C@@H]1CN(Cc2cccnc2)CCN1C[C@@H](O)C[C@@H](Cc1ccccc1)C(=O)N[C@H]1c2ccccc2C[C@H]1O`, the growth (25 µM) was 105% and the growth (100 µM) was 103%.
For `N#Cc1c(N)nc(NC2CC2)nc1N`, the growth runs as follows: (25 µM) 99.7%; (100 µM) 92.9%.
Regarding `COc1ccc2cc1Oc1ccc(cc1)C[C@H]1c3cc(c(OC)cc3CCN1C)Oc1c(O)c(OC)cc3c1[C@@H](C2)N(C)CC3`, the growth is 100% (25 µM) and 19.7% (active) (100 µM).
Consider `CCCNc1nc(NC2CCCCC2)c2ccsc2n1`, for which the growth was 85.5% (25 µM) and 88.3% (100 µM).
For the compound `NC(=O)c1nc(F)cnc1O`, the growth was 114% (25 µM) and 102% (100 µM).
For the compound `O=C(Nc1cc(Cl)cc(Cl)c1O)c1c(O)c(Cl)cc(Cl)c1Cl`, the growth by setting is: (25 µM) 89.9%; (100 µM) 12.5% (active).
On to `CO[C@H]1C[C@H](O[C@H]2[C@H](C)O[C@@H](O[C@@H]3/C(C)=C/C[C@@H]4C[C@@H](C[C@]5(C=C[C@H](C)[C@@H](C6CCCCC6)O5)O4)OC(=O)[C@@H]4C=C(C)[C@@H](O)[C@H]5OC/C(=C\C=C\[C@@H]3C)[C@]54O)C[C@@H]2OC)O[C@@H](C)[C@@H]1O`, for which the growth is 93.1% (25 µM) and 88.5% (100 µM).
In the case of `C[C@H]1O[C@@H](O[C@H]2[C@@H](O)C[C@H](O[C@H]3[C@@H](O)C[C@H](O[C@H]4CC[C@@]5(C)[C@H](CC[C@@H]6[C@@H]5CC[C@]5(C)[C@@H](C7=CC(=O)OC7)CC[C@]65O)C4)O[C@@H]3C)O[C@@H]2C)C[C@H](O)[C@@H]1O`, the growth is, setting by setting: (25 µM) 99.1%; (100 µM) 98%.
